Among the data in PubChem BioAssay (Tox21) are outcome values, retold here.

The source made the active and inactive calls. The call rests on the fitted dose curve; in most records, active means well fitted curve in the direction sought with a large enough effect in the repeat runs; inconclusive means weak or mixed curves; inactive means flat fitted curve, though single readings scatter.

This assay can be described thus: qHTS assay to test for compound auto fluorescence at 535 nm (green) in HepG2 cells (AID 720675). To be noted: green autofluorescence 485/535 nm, 1 h; series mostly up to 91.3 µM. On the technique in general: qHTS replaces the single test concentration by a dilution series.
On to `O=[N+]([O-])C(Br)(CO)CO`, for which the result was inactive.
For `O=C(O)C(F)(F)C(F)(F)C(F)(F)C(F)(F)C(F)(F)C(F)(F)C(F)(F)C(F)(F)C(F)(F)F`, the outcome was inactive.
For the molecule `NS(=O)(=O)C(F)(F)C(F)(F)C(F)(F)C(F)(F)C(F)(F)C(F)(F)C(F)(F)C(F)(F)F`, the molecule was called inactive.
Next, `C/C(=C\c1ccccc1)[N+](=O)[O-]`: “inactive”.
Regarding `COCCOCCO`, the outcome was inactive.
In the case of `Clc1cccc(SC2CCNCC2)n1`, the call was inactive.
Consider `CC(C)(C)C(O)C(Oc1ccc(Cl)cc1)n1cncn1` (stereo not drawn), for which the call was inactive.
The entry for `O=C(Nc1ccccc1)Nc1ccnc(Cl)c1` is “inactive”; for `O=[N+]([O-])c1cc(C(F)(F)F)cc([N+](=O)[O-])c1Cl` it is “inactive”.
`C=CC(=O)OCC(C)O` (stereo not drawn): the molecule was classed as inactive.
In the case of `O=C(O)CC(Cl)C(=O)O` (stereo not drawn), the result was inactive.
Next, `C=CCN1CC[C@]23c4c5ccc(O)c4O[C@H]2C(=O)CC[C@@]3(O)[C@H]1C5`: “inactive”.
With `O=C(O)C1(c2ccc3c(c2)OC[C@H](Cc2ccc(-c4ccccc4)cc2)[C@H]3O)CCCC1`, the result was inactive.
